From PubChem BioAssay (Tox21)
Records with an inconclusive call do not appear. The source made the active and inactive calls. Unless noted, the call rests on the fitted dose curve.

Columns and labels:
[1] = Nuclear factor erythroid 2-related factor 2/antioxidant responsive element (Nrf2/ARE) small molecule agonists: qHTS cell viability counter screen in human keratinocytes (AID 1919968; active means well fitted curve in the direction sought with a large enough effect in the repeat runs; an effect the other way counts as inactive or inconclusive; further: nearly all actives have a fitted effect of over 55% in size; further: potency means the concentration at half of the fitted maximal effect)
Method in brief: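 Viability counter-screen: KeratinoSens reporter cells, DMSO-delivered compounds, 23 h at 37 C, CellTiter-Fluor fluorescence.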

[2] = molecular target: Gonadotropin-releasing hormone receptor (Homo sapiens) (UniProt P30968); experiment: Human gonadotropin-releasing hormone receptor (GnRHR) small molecule agonists, calcium flux assay in GnRHR-HEK293 cells (AID 1920063); further: nearly all actives have a fitted effect of over 35% in size
Sequence of Gonadotropin-releasing hormone receptor (Homo sapiens) (P30968 whole entry, looked up): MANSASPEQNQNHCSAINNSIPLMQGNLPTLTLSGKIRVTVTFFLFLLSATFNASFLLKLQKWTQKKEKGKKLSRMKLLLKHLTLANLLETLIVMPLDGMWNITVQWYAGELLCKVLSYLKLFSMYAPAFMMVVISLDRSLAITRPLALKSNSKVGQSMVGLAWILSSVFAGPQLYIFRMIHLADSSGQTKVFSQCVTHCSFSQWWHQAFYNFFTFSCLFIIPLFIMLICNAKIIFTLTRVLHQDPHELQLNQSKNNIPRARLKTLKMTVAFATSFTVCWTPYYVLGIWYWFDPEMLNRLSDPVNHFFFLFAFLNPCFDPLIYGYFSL
Method in brief: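 Tox21-format agonist screen using human GnRHR-expressing HEK293 cells and a fluorescent calcium dye; kinetic 3-min fluorescence reading after compound addition, 15-point concentration series run in triplicate.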

[3] = molecular target: KiSS-1 receptor (Homo sapiens) (UniProt Q969F8); experiment: Human kisspeptin (KISS1R) small molecule agonists, calcium flux assay in KISS1R-HEK293 cells (AID 1920064; active means well fitted curve in the direction sought with a large enough effect in the repeat runs; an effect the other way counts as inactive or inconclusive)
Sequence of KiSS-1 receptor (Homo sapiens) (Q969F8 whole entry, looked up): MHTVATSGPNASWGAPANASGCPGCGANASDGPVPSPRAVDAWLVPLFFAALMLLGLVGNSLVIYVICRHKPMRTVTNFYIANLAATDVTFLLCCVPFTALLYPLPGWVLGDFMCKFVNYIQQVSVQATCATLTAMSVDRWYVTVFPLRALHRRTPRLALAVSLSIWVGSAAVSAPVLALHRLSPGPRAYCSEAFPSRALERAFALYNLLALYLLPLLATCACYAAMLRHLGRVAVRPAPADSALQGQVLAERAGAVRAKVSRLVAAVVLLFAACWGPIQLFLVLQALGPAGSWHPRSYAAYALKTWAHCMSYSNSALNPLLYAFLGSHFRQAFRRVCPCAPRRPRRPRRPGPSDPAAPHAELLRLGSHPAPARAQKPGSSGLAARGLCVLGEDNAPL
Method in brief: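 Intracellular calcium mobilization in KISS1R-HEK293 cells was recorded by fluorescence (Ex/Em 480/540) for 3 min following compound addition to cells pre-loaded 1 h with calcium dye.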

[4] = G protein-coupled receptor (GPCR) small molecule agonists, calcium flux assay: HEK293 wild type cell line counter screen (AID 1920065)
Method in brief: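 In this agonist-mode screen, ATP is the positive control and DMSO the vehicle. Cells grow 18 h before a 1 h dye incubation at 37 C; signal is taken at Ex/Em 480/540 over 3 min.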

[5] = p53 small molecule agonists, cell-based qHTS assay with human liver microsomes (AID 1963577)
Method in brief: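 Compounds act here after metabolic activation: human liver microsomes and NADPH, both at 0.5 mg/mL final, were co-added to p53RE-bla cells. Incubation ran 16 h at 37 C, followed by LiveBLAzer detection.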

[6] = p53 small molecule agonists, cell-based qHTS assay with rat liver microsomes (AID 1963578)
Method in brief: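 Read-out is beta-lactamase reporter fluorescence (LiveBLAzer, 2 h, room temperature, dark) in p53RE-bla cells treated 16 h at 37 C with compound, rat liver microsomes and NADPH, both 0.5 mg/mL final.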

[7] = p53 small molecule agonists, cell-based qHTS assay with human liver microsomes: qHTS cell viability counter screen (AID 1963579); further: nearly all actives have a fitted effect of over 45% in size
Method in brief: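 Cells carrying the p53 response-element beta-lactamase reporter are treated for 16 h at 37 C with test compounds in the presence of human liver microsomes and NADPH (both 0.5 mg/mL final); ATP-based CellTiter-Glo luminescence then reports viability.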

[8] = p53 small molecule agonists, cell-based qHTS assay: qHTS cell viability counter screen (AID 1963581); further: nearly all actives have a fitted effect of over 45% in size
Method in brief: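 Compounds are pinned onto HCT-116 p53RE-bla cells and left 16 h at 37 C. Following the reporter FRET read, ATP is quantified by CellTiter-Glo luminescence after 30 min at room temperature.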

[9] = p53 small molecule agonists, cell-based qHTS assay (AID 1963582; active means well fitted activation curve with a large enough effect in the signal ratio in the repeat runs, not every such curve was filed as active; the % refers to the signal ratio)
Method in brief: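 Agonist activity was scored from beta-lactamase FRET fluorescence in p53RE-bla cells treated 16 h at 37 C with compounds in DMSO, substrate incubation being 2 h at room temperature.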

[10] = molecular target: 5-hydroxytryptamine receptor 2A (Homo sapiens) (UniProt P28223); experiment: 5-hydroxytryptamine receptor 2A (HTR2A) small molecule antagonists, cell-based qHTS assay (AID 1963586); further: nearly all actives have a fitted effect of over 45% in size
Sequence of 5-hydroxytryptamine receptor 2A (Homo sapiens) (P28223 whole entry, looked up): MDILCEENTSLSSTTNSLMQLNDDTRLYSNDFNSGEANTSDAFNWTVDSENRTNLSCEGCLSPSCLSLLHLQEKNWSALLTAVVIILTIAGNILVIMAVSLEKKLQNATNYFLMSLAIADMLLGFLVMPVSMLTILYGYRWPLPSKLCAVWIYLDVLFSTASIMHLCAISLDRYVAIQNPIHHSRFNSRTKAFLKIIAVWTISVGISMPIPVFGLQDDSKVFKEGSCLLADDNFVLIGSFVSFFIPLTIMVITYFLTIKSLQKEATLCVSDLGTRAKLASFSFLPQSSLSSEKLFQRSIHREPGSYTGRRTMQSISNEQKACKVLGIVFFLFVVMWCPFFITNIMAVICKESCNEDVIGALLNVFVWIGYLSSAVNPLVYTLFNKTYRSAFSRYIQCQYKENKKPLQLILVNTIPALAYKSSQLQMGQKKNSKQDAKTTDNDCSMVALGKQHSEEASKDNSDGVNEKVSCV
Method in brief: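 Antagonist-mode intracellular calcium assay: DOI (4 nM) added after 5 min compound pre-incubation at room temperature to dye-loaded HTR2A-CHO cells. Fluorescence followed for 3 min, sampled every second.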

[11] = molecular target: 5-hydroxytryptamine receptor 2A (Homo sapiens) (UniProt P28223); experiment: 5-hydroxytryptamine receptor 2A (HTR2A) small molecule agonists, cell-based qHTS assay (AID 1963587); further: nearly all actives have a fitted effect of over 30% in size
Method in brief: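 HTR2A-CHO cells, plated 18 h at 37 C/5% CO2, dye-loaded 1 h at 37 C; compounds in DMSO added by pin tool (agonist mode). Intracellular calcium flux read as kinetic fluorescence on FDSS over 2 min at 1 s intervals.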

[12] = molecular target: Muscarinic acetylcholine receptor M1 (Homo sapiens) (UniProt P11229); experiment: Cholinergic receptor muscarinic 1 (CHRM1) small molecule antagonists, cell-based qHTS assay (AID 1963588); further: nearly all actives have a fitted effect of over 40% in size; further: potency means the concentration at half of the fitted maximal effect
Sequence of Muscarinic acetylcholine receptor M1 (Homo sapiens) (P11229 whole entry, looked up): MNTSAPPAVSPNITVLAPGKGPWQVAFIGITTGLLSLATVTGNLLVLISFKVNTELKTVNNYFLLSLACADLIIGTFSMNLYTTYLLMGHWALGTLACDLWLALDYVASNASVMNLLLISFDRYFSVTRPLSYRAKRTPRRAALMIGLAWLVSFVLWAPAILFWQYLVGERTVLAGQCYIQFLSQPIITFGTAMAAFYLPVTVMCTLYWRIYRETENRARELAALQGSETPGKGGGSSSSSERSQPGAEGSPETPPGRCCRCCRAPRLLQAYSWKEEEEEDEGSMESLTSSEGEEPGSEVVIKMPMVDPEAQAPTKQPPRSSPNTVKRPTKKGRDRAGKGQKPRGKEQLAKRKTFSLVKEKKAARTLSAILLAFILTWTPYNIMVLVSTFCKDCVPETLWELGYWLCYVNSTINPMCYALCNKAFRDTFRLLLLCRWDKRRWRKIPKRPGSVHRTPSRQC
Method in brief: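 CHRM1-CHO calcium-flux assay, antagonist mode. Cells were seeded 18 h, dye-loaded 1 h at 37 C and given compound for 5 min at RT, then acetylcholine was added at 50nM. FDSS fluorescence was read 3 min; 15 concentrations, three runs.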

[13] = molecular target: Muscarinic acetylcholine receptor M1 (Homo sapiens) (UniProt P11229); experiment: Cholinergic receptor muscarinic 1 (CHRM1) small molecule agonists, cell-based qHTS assay (AID 1963589); further: nearly all actives have a fitted effect of over 35% in size
Method in brief: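 Stable CHRM1-CHO cells (human receptor) were incubated 18 h, dye-loaded for 1 h at 37 C and exposed to test compounds for agonist activity, with calcium-dependent fluorescence followed kinetically.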

[14] = cAMP Responsive Elements (CRE) small molecule agonists, cell-based qHTS assay (AID 1963590)
Method in brief: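 FRET-based beta-lactamase readout (LiveBLAzer B/G, 2 h RT) quantified CRE activation in HEK 293T CRE-bla cells after 3 h treatment with DMSO-dissolved compounds.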

[15] = cAMP Responsive Elements (CRE) small molecule antagonists, cell-based qHTS assay (AID 1963591; active means well fitted inhibition curve with a large enough effect in the signal ratio in the repeat runs, not every such curve was filed as active; the % refers to the signal ratio)
Method in brief: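 qHTS in CRE-bla HEK 293T cells: compound in DMSO, then 0.25 uM NKH477 (final), 3 h at 37 °C/5% CO2; beta-lactamase FRET read-out after 2 h substrate incubation.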

[16] = molecular target: Beta-2 adrenergic receptor (Homo sapiens) (UniProt P07550); experiment: Adrenergic beta2 receptor (ADRB2) small molecule antagonists, cell-based qHTS assay (AID 1963592); further: series mostly up to about 92 µM; nearly all actives have a fitted effect of over 50% in size
Sequence of Beta-2 adrenergic receptor (Homo sapiens) (P07550 whole entry, looked up): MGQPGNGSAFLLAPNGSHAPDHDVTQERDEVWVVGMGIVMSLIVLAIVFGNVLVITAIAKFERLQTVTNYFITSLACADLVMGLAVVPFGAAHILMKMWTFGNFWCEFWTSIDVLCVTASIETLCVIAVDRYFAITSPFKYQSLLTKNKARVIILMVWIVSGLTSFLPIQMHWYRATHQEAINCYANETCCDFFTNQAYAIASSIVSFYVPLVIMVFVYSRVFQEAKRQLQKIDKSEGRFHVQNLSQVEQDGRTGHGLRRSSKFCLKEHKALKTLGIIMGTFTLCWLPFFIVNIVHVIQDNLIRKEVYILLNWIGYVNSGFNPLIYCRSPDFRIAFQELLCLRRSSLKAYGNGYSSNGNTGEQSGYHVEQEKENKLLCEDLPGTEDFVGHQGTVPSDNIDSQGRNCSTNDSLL
Method in brief: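 Cells (CHO, stable ADRB2 overexpression) incubated 18-20hr at 37C; compounds added from DMSO; agonist mix (1nM isoproterenol, 100uM IBMX, 25uM Ro-20-1724) added; 0.5hr RT; d2-cAMP and anti-cAMP-cryptate added; 1hr RT; 665/615 nm read.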

[17] = molecular target: Beta-2 adrenergic receptor (Homo sapiens) (UniProt P07550); experiment: Adrenergic beta2 receptor (ADRB2) small molecule agonists, cell-based qHTS assay (AID 1963593);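 further: CHO cells stably overexpressing human ADRB2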
Method in brief: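 CHO cells stably over-expressing ADRB2 were plated overnight at 37C, then dosed with compounds plus a stimulation mix containing 100uM IBMX and 25uM Ro-20-1724 for 0.5hr at room temperature. cAMP was measured by HTRF competition, 1hr.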

[18] = molecular target: D(2) dopamine receptor (Homo sapiens) (UniProt P14416); experiment: Dopamine D2 receptor (DRD2) small molecule agonists, cell-based qHTS assay (AID 1963594); further: nearly all actives have a fitted effect of over 35% in size
Sequence of D(2) dopamine receptor (Homo sapiens) (P14416 whole entry, looked up): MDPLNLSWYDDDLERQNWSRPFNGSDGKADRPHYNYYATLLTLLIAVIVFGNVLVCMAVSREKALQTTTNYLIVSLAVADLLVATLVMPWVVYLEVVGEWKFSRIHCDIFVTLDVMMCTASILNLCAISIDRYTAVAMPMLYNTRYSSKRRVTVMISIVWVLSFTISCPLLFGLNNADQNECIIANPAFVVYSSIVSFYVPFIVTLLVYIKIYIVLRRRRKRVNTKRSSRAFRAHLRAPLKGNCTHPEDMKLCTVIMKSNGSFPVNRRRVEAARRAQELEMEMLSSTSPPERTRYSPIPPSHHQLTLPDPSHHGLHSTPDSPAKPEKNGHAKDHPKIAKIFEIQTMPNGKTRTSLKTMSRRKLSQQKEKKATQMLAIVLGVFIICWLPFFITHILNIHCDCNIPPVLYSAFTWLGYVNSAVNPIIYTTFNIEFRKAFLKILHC
Method in brief: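 HEK293 cells stably expressing DRD2 were cultured 24 h at 37 C, then given Ro20-1724 (0.1 mM final) and compounds for 10 min at room temperature. NKH477 (200nM) was then added for 30 min. cAMP was read by HTRF.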

[19] = molecular target: D(2) dopamine receptor (Homo sapiens) (UniProt P14416); experiment: Dopamine D2 receptor (DRD2) small molecule antagonists, cell-based qHTS assay (AID 1963595; active means well fitted inhibition curve with a large enough effect in the signal ratio in the repeat runs, with a control signal flat; the % refers to the signal ratio)
Method in brief: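 Stable D2 receptor HEK293 line, 24 h after seeding. Compound preincubated 10 min, then quinpirole (12 nM) with forskolin analogue NKH477 (200 nM), 30 min, room temperature. Detection by time-resolved FRET of cAMP.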

[20] = p53 small molecule agonists, cell-based qHTS assay with rat liver microsomes: qHTS cell viability counter screen (AID 1963580); further: nearly all actives have a fitted effect of over 45% in size
Method in brief: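 In HCT-116 cells carrying a p53 response element-bla reporter, compounds were metabolically activated in situ by rat liver microsomes with NADPH over 16 h. Cell ATP content then served as the cytotoxicity measure.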
On the % scale 0 is the no-effect control and ±100 the full control effect.

CC(C)(C)c1ccc(C(=O)O)cc1
inactive: Potency [1] | Potency [2] | Potency [3] | Potency [4] | Potency [5] | Potency [6] | Potency [7] | Potency [8] | Potency [9] | Potency [10] | Potency [11] | Potency [12] | Potency [13] | Potency [14] | Potency [15] | Potency [16] | Potency [17] | Potency [18] | Potency [19]

Brc1c(NC2=NCCN2)ccc2nccnc12
inactive: Potency [1] | Potency [2] | Potency [3] | Potency [4] | Potency [5] | Potency [6] | Potency [7] | Potency [20] | Potency [8] | Potency [14] | Potency [15] | Potency [16] | Potency [17] | Potency [18] | Potency [19]

O=C1NC(=O)[C@@H]2CC=CC[C@H]12
inactive: Potency [1] | Potency [2] | Potency [3] | Potency [4] | Potency [5] | Potency [6] | Potency [7] | Potency [20] | Potency [8] | Potency [10] | Potency [11] | Potency [13] | Potency [16] | Potency [17] | Potency [18] | Potency [19]

O=C(c1ccc(O)cc1)c1ccc(O)c(O)c1O
inactive: Potency [1] | Potency [2] | Potency [3] | Potency [4] | Potency [5] | Potency [6] | Potency [7] | Potency [20] | Potency [8] | Potency [11] | Potency [12] | Potency [13]

C=CC(C)=CCC=C(C)C
inactive: Potency [1] | Potency [2] | Potency [3] | Potency [4] | Potency [5] | Potency [6] | Potency [7] | Potency [20] | Potency [9] | Potency [10] | Potency [11] | Potency [12] | Potency [13] | Potency [14] | Potency [16] | Potency [17] | Potency [18] | Potency [19]

CCN(CC)CCOC(=O)C(c1ccccc1)C1CCCCC1 (stereo not given)
active: Potency [12] 41 nM
inactive: Potency [1] | Potency [2] | Potency [3] | Potency [4] | Potency [5] | Potency [6] | Potency [7] | Potency [20] | Potency [13] | Potency [15] | Potency [16] | Potency [17] | Potency [18]

CCCC/C=C/CCCCO
inactive: Potency [1] | Potency [2] | Potency [3] | Potency [4] | Potency [5] | Potency [6] | Potency [7] | Potency [20] | Potency [10] | Potency [11] | Potency [12] | Potency [13] | Potency [14] | Potency [15] | Potency [16] | Potency [17] | Potency [18] | Potency [19]

CC1=CC(=C(c2ccc(N)cc2)c2ccc(N)cc2)C=CC1=N
inactive: activity change, negative = cytotoxicity [1] -10.2% [at 8.39 µM] | activity change [2] -1.28% [at 5.22 µM, hits give high values] | activation [3] 0.102% [at 6.97 µM] | activation [4] -0.23% [at 5.23 µM] | activation [5] -13.4% [at 5.99 µM] | activation [6] -2.26% [at 5.99 µM] | activity change, negative = cytotoxicity [7] -13.2% [at 5.99 µM] | activity change, negative = cytotoxicity [8] -0.979% [at 5.99 µM] | activation [9] -2.87% [at 5.99 µM] | activity, negative = inhibition [10] 14.5% [at 5.62 µM] | activation [11] 2.32% [at 7.02 µM] | activity, negative = inhibition [12] -8.08% [at 5.58 µM] | activation [13] -0.812% [at 6.97 µM] | activation [14] -0.0749% [at 8.39 µM] | activity change, negative = inhibition [15] -12.2% [at 8.39 µM] | activity change, negative = inhibition [16] -4.98% [at 8.39 µM] | activation [17] -33.8% [at 8.39 µM] | activation [18] -0.554% [at 8.39 µM] | activity change, negative = inhibition [19] 0.406% [at 8.38 µM]

CCCCCSCCCCC
inactive: Potency [1] | Potency [2] | Potency [3] | Potency [4] | Potency [5] | Potency [6] | Potency [7] | Potency [20] | Potency [8] | Potency [10] | Potency [11] | Potency [12] | Potency [14] | Potency [15] | Potency [16] | Potency [17] | Potency [18] | Potency [19]

Oc1ccc(N=Nc2ccccc2)cc1
active: Potency [1] 55.2 µM
inactive: Potency [2] | Potency [3] | Potency [4] | Potency [5] | Potency [6] | Potency [7] | Potency [20] | Potency [9] | Potency [11] | Potency [12] | Potency [13] | Potency [14] | Potency [15] | Potency [18] | Potency [19]

CC(C)COC(=O)/C=C/c1ccccc1
inactive: Potency [1] | Potency [2] | Potency [3] | Potency [4] | Potency [5] | Potency [6] | Potency [7] | Potency [8] | Potency [9] | Potency [10] | Potency [11] | Potency [13] | Potency [14] | Potency [16] | Potency [17] | Potency [18] | Potency [19]

CCC(C)O (stereo not given)
inactive: Potency [1] | Potency [2] | Potency [3] | Potency [4] | Potency [5] | Potency [6] | Potency [7] | Potency [20] | Potency [8] | Potency [10] | Potency [11] | Potency [12] | Potency [14] | Potency [16] | Potency [17] | Potency [18] | Potency [19]

O=C(/C=C/c1ccccc1)OCCc1ccccc1
inactive: Potency [1] | Potency [2] | Potency [3] | Potency [4] | Potency [5] | Potency [6] | Potency [7] | Potency [8] | Potency [9] | Potency [10] | Potency [11] | Potency [12] | Potency [13] | Potency [14] | Potency [15] | Potency [16] | Potency [18]

CC(C)CCOC(=O)c1ccc(N(C)C)cc1
inactive: Potency [1] | Potency [2] | Potency [3] | Potency [4] | Potency [5] | Potency [6] | Potency [7] | Potency [20] | Potency [8] | Potency [11] | Potency [12] | Potency [13] | Potency [14] | Potency [15] | Potency [16] | Potency [18] | Potency [19]

CC(CN)CCCN (stereo not given)
inactive: Potency [1] | Potency [2] | Potency [3] | Potency [4] | Potency [5] | Potency [6] | Potency [7] | Potency [20] | Potency [9] | Potency [10] | Potency [11] | Potency [12] | Potency [13] | Potency [15] | Potency [16] | Potency [18] | Potency [19]
